Over roughly 16,000 sequences, “e-score” has its median near -0.044; the highest 2% begin near 0.38. The full list was thinned out, with the highest values kept by preference.
Biological target: T1, GST-NbGlk1(82-244) (Nicotiana benthamiana)
T1 chain: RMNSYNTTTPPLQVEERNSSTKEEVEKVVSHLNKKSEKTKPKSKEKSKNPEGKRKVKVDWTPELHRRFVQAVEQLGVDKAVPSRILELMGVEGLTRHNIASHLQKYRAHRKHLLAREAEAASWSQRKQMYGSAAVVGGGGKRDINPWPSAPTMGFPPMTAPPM
Assay: protein-binding microarray; NbGlk1 is a Golden2-like transcription factor of Nicotiana benthamiana; high values mean tight binding
Conditions: protein: recombinant; tags: GST (pTH6838); dsDNA, one strand shown

| Sequence | binding signal [E-score] |
| --- | --- |
| AACAGATA | 0.271 ± 0.00439 |
| ATACAGAT | 0.232 ± 0.0349 |
| ATATCTGG | 0.401 ± 0.00925 |
| ATTACGTC | 0.277 ± 0.0973 |
| ATTGTGTC | 0.225 ± 0.0437 |
| AGATTGTA | 0.3324 ± 0.00276 |
| AGGAAATC | 0.4891 ± 0.000893 |
| AATTGCGT | 0.233 ± 0.0124 |
| AACTAGAT | 0.208 ± 0.0834 |
| AAATATGA | 0.226 ± 0.0549 |
| AATCCCAT | 0.331 ± 0.00747 |
| ATACTCAT | 0.264 ± 0.0418 |
| AATTGCGC | 0.227 ± 0.0136 |
| AATCTGCT | 0.37 ± 0.0413 |
| AAGGAGAT | 0.261 ± 0.0685 |
| ATACGAAT | 0.352 ± 0.0554 |
| ATCTGAGC | 0.219 ± 0.0796 |
| ATCTTAGA | 0.243 ± 0.155 |
| ATTAGATA | 0.304 ± 0.0251 |
| ACAATCCT | 0.302 ± 0.0343 |
| ATCGCGAA | 0.323 ± 0.0256 |
| ATCTCGTA | 0.376 ± 0.0288 |
| AGGATTTC | 0.469 ± 0.0121 |
| ATTTTTCA | 0.253 ± 0.137 |
| AAAATTTA | 0.248 ± 0.0263 |
| ATCTTCAC | 0.352 ± 0.00871 |

| Sequence | binding signal [E-score] |
| --- | --- |
| ATCTCGAA | 0.367 ± 0.06 |
| ATATATCC | 0.262 ± 0.0686 |
| AGAATTCT | 0.299 ± 0.0757 |
| ATTACAAA | 0.302 ± 0.0597 |
| AATCCTCA | 0.376 ± 0.0245 |
| ATCTCTGC | 0.311 ± 0.0301 |
| ATTCCACG | 0.222 ± 0.06 |
| AATCCCAC | 0.318 ± 0.0378 |
| AATATCAC | 0.34 ± 0.00742 |
| AAAATCCA | 0.454 ± 0.016 |
| AGATCCAA | 0.262 ± 0.127 |
| AGAAATCC | 0.464 ± 0.00886 |
| ATCTGTCG | 0.268 ± 0.0941 |
| ATCTAATG | 0.243 ± 0.0558 |
| ATATATTA | 0.229 ± 0.0313 |
| ACGTGATC | 0.232 ± 0.0142 |
| ACGTATCG | 0.2234 ± 0.00122 |
| AAACAGAT | 0.229 ± 0.0973 |
| ATCTGTGA | 0.344 ± 0.0977 |
| AATCCTCG | 0.345 ± 0.0473 |
| ATCGAGAA | 0.236 ± 0.0184 |
| ATCCGCAT | 0.272 ± 0.0412 |
| ACGAATCC | 0.361 ± 0.00735 |
| ACAGAAAT | 0.248 ± 0.0234 |
| ATTCCCGA | 0.333 ± 0.0675 |
| ATCAGATA | 0.311 ± 0.0291 |

| Sequence | binding signal [E-score] |
| --- | --- |
| AGATCTAT | 0.337 ± 0.0129 |
| ATTCTATA | 0.284 ± 0.0791 |
| CAATCTCA | 0.329 ± 0.0291 |
| ATATCATG | 0.373 ± 0.00698 |
| AACGATAT | 0.29 ± 0.015 |
| ACAATCTG | 0.404 ± 0.0106 |
| ATATAAAA | 0.212 ± 0.0169 |
| ATAATCCG | 0.337 ± 0.0347 |
| ATTTATAA | 0.229 ± 0.0487 |
| ATCAAATC | 0.36 ± 0.00877 |
| AGAATTTG | 0.293 ± 0.0716 |
| AATCATCG | 0.225 ± 0.0433 |
| ATAGATTG | 0.327 ± 0.0261 |
| AAGTAAAA | 0.21 ± 0.144 |
| ATCTTCAA | 0.303 ± 0.0183 |
| ATTTTAGA | 0.221 ± 0.0235 |
| CAATCCGA | 0.35 ± 0.00607 |
| ATGAAAAT | 0.321 ± 0.0714 |
| AATCGATT | 0.353 ± 0.0155 |
| ATCTCAAT | 0.245 ± 0.0732 |
| ATTTTGCA | 0.238 ± 0.0203 |
| ATCTGGTG | 0.3327 ± 0.000333 |
| ATATGGAA | 0.219 ± 0.0165 |
| ATCTGCAA | 0.317 ± 0.0136 |
| AAATTTTA | 0.24 ± 0.021 |
| AGATCTTG | 0.373 ± 0.0461 |

| Sequence | binding signal [E-score] |
| --- | --- |
| AAATCTGA | 0.469 |
| AGATTCGC | 0.482 ± 0.00816 |
| ATCTAACC | 0.266 ± 0.0179 |
| ATTGCAAT | 0.305 ± 0.0598 |
| AATCCCCA | 0.346 ± 0.00463 |
| ACGATTTG | 0.264 ± 0.0306 |
| AAATCACA | 0.349 ± 0.00405 |
| AGTATCTA | 0.305 ± 0.0244 |
| AGATCCGC | 0.34 ± 0.0528 |
| ATTCTGAC | 0.242 ± 0.101 |
| AGATATCT | 0.48 ± 0.00495 |
| AAATCTTG | 0.4213 ± 0.00314 |
| CAATCCAA | 0.298 ± 0.0654 |
| ACGATACG | 0.207 ± 0.012 |
| ATCCCGCA | 0.289 ± 0.00853 |
| AATCTTAC | 0.375 ± 0.0424 |
| AATAATAT | 0.259 ± 0.0722 |
| ATCCAAAC | 0.241 ± 0.133 |
| AAGCATAT | 0.213 ± 0.0284 |
| AAATATAA | 0.208 ± 0.0739 |
| ACGGGGAT | 0.214 ± 0.115 |
| AATCCCGG | 0.326 ± 0.0261 |
| AAAGATTG | 0.335 ± 0.0169 |
| AAGATCAC | 0.225 ± 0.0928 |
| AATATTCT | 0.313 ± 0.0605 |
| ACATGGAT | 0.276 ± 0.0921 |

| Sequence | binding signal [E-score] |
| --- | --- |
| AAAATCTC | 0.4529 ± 0.00114 |
| ATACCGCA | 0.211 ± 0.101 |
| ATATCTGA | 0.399 ± 0.00857 |
| ACAAATAT | 0.313 ± 0.0317 |
| AGATATCC | 0.47954 ± 0.00034 |
| AAGATTGG | 0.206 ± 0.0123 |
| AACAGGAA | 0.207 ± 0.0723 |
| AGATATCG | 0.462 ± 0.00283 |
| AATCAATA | 0.274 ± 0.0307 |
| AATCTCCG | 0.437 ± 0.00941 |
| ACCAAAAT | 0.245 ± 0.0514 |
| AATATCAA | 0.322 ± 0.0489 |
| ATCGCAAT | 0.397 ± 0.0277 |
| CAGATACG | 0.391 ± 0.0206 |
| AGTAATCC | 0.369 ± 0.00994 |
| ATCGTAAT | 0.375 ± 0.0645 |
| ATTATAAG | 0.253 ± 0.0219 |
| AATCTTGT | 0.397 ± 0.0291 |
| ATGGATTA | 0.326 ± 0.0123 |
| CAAATACG | 0.225 ± 0.0583 |
| AAATCCGG | 0.441 ± 0.0267 |
| ATATCCAC | 0.393 |
| AAAATACG | 0.286 ± 0.0671 |
| AATCGAAG | 0.285 ± 0.0157 |
| AAATTTCA | 0.229 ± 0.0474 |
| ACGCAATC | 0.4798 ± 0.00123 |

| Sequence | binding signal [E-score] |
| --- | --- |
| AACCAGAT | 0.301 ± 0.00304 |
| AGGGATAT | 0.353 ± 0.00472 |
| ATTACGAC | 0.351 ± 0.0302 |
| ATAATCAG | 0.222 ± 0.0278 |
| AGAATTTA | 0.222 ± 0.00311 |
| AGGATCCA | 0.237 ± 0.027 |
| CAATCAGC | 0.22 ± 0.0614 |
| ATGGATTC | 0.425 ± 0.0111 |
| ATCGAAAT | 0.387 ± 0.0408 |
| AATTTGCG | 0.223 ± 0.0644 |
| AAGATTCC | 0.46 ± 0.0101 |
| AGATCTGA | 0.332 ± 0.0671 |
| AATCAAAC | 0.25 ± 0.0482 |
| AAATTTAT | 0.22 ± 0.0544 |
| ATTCCCTG | 0.323 ± 0.0549 |
| ACCGATAT | 0.364 ± 0.00959 |
| ATTACGGC | 0.278 ± 0.0482 |
| ATCCTATC | 0.258 ± 0.104 |
| AAAAAATT | 0.204 ± 0.0566 |
| CAATCTGG | 0.4139 ± 0.000981 |
| AACAGATT | 0.426 ± 0.00502 |
| AGGATCCG | 0.26 ± 0.0521 |
| AACATAAT | 0.233 ± 0.0831 |
| AAAATATG | 0.218 ± 0.038 |
| AATCACGT | 0.304 ± 0.0574 |
| AGAATATC | 0.4346 ± 0.00342 |

| Sequence | binding signal [E-score] |
| --- | --- |
| ATAACGAT | 0.216 ± 0.0183 |
| ATATCCTA | 0.416 ± 0.0447 |
| ATTTCATA | 0.353 ± 0.0105 |
| ATCCGGAT | 0.422 ± 0.0228 |
| CAGAAATC | 0.405 ± 0.0372 |
| ATCCTTAC | 0.266 ± 0.0362 |
| ATATGATA | 0.219 ± 0.000234 |
| ATAGTAAT | 0.315 ± 0.0567 |
| ATCGATTA | 0.207 ± 0.0952 |
| ATCTCGCA | 0.324 ± 0.0204 |
| ATCCATTG | 0.253 ± 0.0582 |
| ATCACAGA | 0.217 ± 0.141 |
| AGCTAGAT | 0.216 ± 0.00676 |
| AAATCCTG | 0.4223 ± 0.00332 |
| AGCGAATC | 0.4592 ± 0.00447 |
| ATGAGATC | 0.369 ± 0.0039 |
| CAATCCGG | 0.328 ± 0.0049 |
| AATCGGGT | 0.272 ± 0.0576 |
| ATTTTCCA | 0.294 ± 0.00656 |
| ACGCGATC | 0.437 ± 0.0114 |
| AAGAAATA | 0.222 ± 0.0864 |
